This note sets out measurements from ChEMBL document CHEMBL4296182, “CO-ADD screening of NIH NCI Diversity Set V”.

One assay deals with Staphylococcus aureus. Nature of the assay: Antibacterial activity against Staphylococcus aureus MRSA ATCC 43300 (CO-ADD:GP_020); MIC in CAMBH media using NBS plates, by Resazurin F(560/590). The conditions noted are these: Concentration 20 uM, ASSAY_TEST Inhibition of Bacterial Growth, detection method Resazurin, Fluorescence (ex560/em590), MEDIA CAMHB, plate type 384well, CORNING #3640, time 18 hr. The format is functional.

The next assay concerns Acinetobacter baumannii. In words: Antibacterial activity against Acinetobacter baumannii ATCC 19606 (CO-ADD:GN_034); MIC in CAMBH media using NBS plates, by Resazurin F(560/590). The format is functional. The conditions noted are these: Concentration 20 uM, ASSAY_TEST Inhibition of Bacterial Growth, detection method Resazurin, Fluorescence (ex560/em590), MEDIA CAMHB, plate type 384well, CORNING #3640, time 18 hr. In general terms: Alamar Blue is a resazurin reagent that responds to reducing activity.

The subject of another assay is Escherichia coli. In words: Antibacterial activity against Escherichia coli ATCC 25922 (CO-ADD:GN_001); MIC in CAMBH media using NBS plates, by Resazurin F(560/590). The conditions noted are these: Concentration 20 uM, ASSAY_TEST Inhibition of Bacterial Growth, detection method Resazurin, Fluorescence (ex560/em590), MEDIA CAMHB, plate type 384well, CORNING #3640, time 18 hr. The format is functional.

For the next assay, the system named is Klebsiella pneumoniae. The conditions noted are these: Concentration 20 uM; ASSAY_TEST Inhibition of Bacterial Growth; detection method Absorption (OD600); MEDIA CAMHB; plate type 384well; NBS; CORNING #3640; time 18 hr.
The next assay has as its system Candida albicans. The conditions noted are these: 20 µM.
For the next assay, the system named is Cryptococcus neoformans. The conditions noted are these: Concentration 20 uM; ASSAY_TEST Inhibition of Fungal Growth; detection method Resazurin; Absorption (OD600-OD570); plate type 384well; NBS; CORNING #3640.

The structures appear in SMILES notation. For part of these data: Measured potencies and affinities stand elsewhere.

As a reminder, the Inhibition is the drop in the measured response relative to a control, in per cent. `COC(=O)C1=CC(=O)N2CCN=C2S1`: the Inhibition in the assay with Staphylococcus aureus was 6.62%; in the assay on Acinetobacter baumannii, 15.89%; in the assay with Escherichia coli, -3.52%; in the assay on Klebsiella pneumoniae it was 13.6%; with Candida albicans, 3.42%; with Cryptococcus neoformans it was -1.02%.
Consider `O=C1c2ccccc2C(=Cc2cccnc2)c2ccccc21`, for which the Inhibition in the assay with Staphylococcus aureus was 8.79%; in the assay with Acinetobacter baumannii it was -7.39%; in the assay on Escherichia coli, 6.86%; in the assay with Klebsiella pneumoniae it was 10.23%; in the assay with Candida albicans it was 9.01%; in the assay with Cryptococcus neoformans, -9.38%.
Regarding `NC(=O)c1cc(Br)cc(C2CCCCC2)c1O`, the Inhibition in the assay on Staphylococcus aureus was 12.02%; with Acinetobacter baumannii, -1.26%; in the assay with Escherichia coli it was 2.39%; with Klebsiella pneumoniae, 15.38%; in the assay on Candida albicans it was 2.63%; in the assay with Cryptococcus neoformans it was -10.76%.
As for `C#Cc1cccc(NC(=O)c2ccc(Cl)cc2Cl)c1`, the Inhibition is 1.84% in the assay with Staphylococcus aureus; -16.25% in the assay on Acinetobacter baumannii; 7.38% with Escherichia coli; 6.81% with Klebsiella pneumoniae; 7.69% in the assay on Candida albicans; -7.06% in the assay on Cryptococcus neoformans.
For `COc1cc2c(cc1OC)C(/C=C/c1ccco1)=NCC2.O=S(=O)(O)O`, the Inhibition was 23.97% in the assay on Staphylococcus aureus; 13.38% in the assay on Acinetobacter baumannii; 7.22% with Escherichia coli; 11.02% in the assay on Klebsiella pneumoniae; -0.93% in the assay with Candida albicans; -6.67% in the assay on Cryptococcus neoformans.
With `O=C(Nc1cccc(-c2ccccc2)c1)N1CCN(C(=O)Nc2cccc(-c3ccccc3)c2)CC1`, the Inhibition with Staphylococcus aureus was 26.71%; in the assay with Acinetobacter baumannii it was -7.47%; with Escherichia coli, 7.55%; in the assay with Klebsiella pneumoniae, 6.58%; in the assay on Candida albicans it was -1.22%; with Cryptococcus neoformans it was -2.57%.
Turning to `O=C(O)CCC(=O)c1ccc2ccc3cccc4ccc1c2c34`, the Inhibition is -4.99% in the assay on Staphylococcus aureus; 9.69% with Acinetobacter baumannii; -8.48% in the assay on Escherichia coli; 28.79% in the assay on Klebsiella pneumoniae; 21.7% in the assay with Candida albicans; -11.75% with Cryptococcus neoformans.
Regarding `CO/N=C1/C=C(C)C(=O)C(C)=C1C`, the Inhibition is 4.57% with Staphylococcus aureus; -1.27% in the assay on Acinetobacter baumannii; 14.83% in the assay with Escherichia coli; 1.18% in the assay on Klebsiella pneumoniae; -2% in the assay on Candida albicans; -4.8% in the assay on Cryptococcus neoformans.
For `CCNC(=O)Oc1cccnc1O`, the Inhibition with Staphylococcus aureus is 2.22%; in the assay with Acinetobacter baumannii it was -10.2%; in the assay with Escherichia coli, 11.39%; in the assay with Klebsiella pneumoniae, 5.97%; in the assay on Candida albicans, 1.04%; in the assay on Cryptococcus neoformans, -16.02%.
Take `Nc1nc(N)c(/N=N/c2ccc(S(N)(=O)=O)cc2)c(O)n1`: the Inhibition was 11.8% in the assay with Staphylococcus aureus; -8.6% in the assay with Acinetobacter baumannii; -8.26% with Escherichia coli; 23.84% in the assay with Klebsiella pneumoniae; 0.97% in the assay with Candida albicans; -15.08% in the assay with Cryptococcus neoformans.
In the case of `CC1=CC(=O)C(/C(C)=N/c2ccccc2Cl)C(=O)O1` (stereo not drawn), the Inhibition was 7.59% with Staphylococcus aureus; 14.34% with Acinetobacter baumannii; -12.7% in the assay with Escherichia coli; 12.66% in the assay on Klebsiella pneumoniae; 20.8% with Candida albicans; 0.4% in the assay on Cryptococcus neoformans.
As to `OCC1(CO)CC2(C1)CC(CO)(CO)C2`, the Inhibition in the assay with Staphylococcus aureus was 5.83%; in the assay with Acinetobacter baumannii, -10.2%; in the assay with Escherichia coli, 9.77%; in the assay with Klebsiella pneumoniae, 7.41%; in the assay on Candida albicans, -2%; in the assay with Cryptococcus neoformans, 1.54%.
Turning to `O=C(Nc1ccc(Cl)c([N+](=O)[O-])c1)Nc1nc2ccccc2s1`, the Inhibition in the assay with Staphylococcus aureus was 44.46%; in the assay with Acinetobacter baumannii it was 0.46%; with Escherichia coli, 3.52%; with Klebsiella pneumoniae, 21.95%; in the assay with Candida albicans, 9.03%; in the assay on Cryptococcus neoformans, 11.69%.
`O=C(O)Cc1ccc(/N=N/c2c(O)c(C(=O)O)cc3ccccc23)cc1`: the Inhibition in the assay on Staphylococcus aureus is 6.99%; in the assay on Acinetobacter baumannii, 6.89%; with Escherichia coli, 1.22%; with Klebsiella pneumoniae it was 11.34%; in the assay with Candida albicans it was -4.81%; with Cryptococcus neoformans it was -5.37%.
Turning to `CC1(C)CC[C@]2(C(=O)n3ccnc3)CC[C@]3(C)[C@H](C(=O)C=C4[C@@]5(C)C=C(C#N)C(=O)C(C)(C)[C@@H]5CC[C@]43C)[C@@H]2C1`, the Inhibition was -14.27% with Staphylococcus aureus; -18.52% in the assay on Acinetobacter baumannii; 7.42% in the assay on Escherichia coli; 10.75% with Klebsiella pneumoniae; 4.81% with Candida albicans; -0.45% in the assay on Cryptococcus neoformans.
Regarding `COC(=O)Nc1csc2c1NC(=O)CCCC2`, the Inhibition with Staphylococcus aureus is 9.05%; with Acinetobacter baumannii, -9.14%; in the assay on Escherichia coli, 10.25%; in the assay on Klebsiella pneumoniae it was 10.74%; in the assay on Candida albicans it was 1.85%; with Cryptococcus neoformans, -7.13%.
As for `CC(C)COc1nc2c(c(=O)n(C)c(=O)n2C)n1C`, the Inhibition with Staphylococcus aureus is -1.72%; with Acinetobacter baumannii it was 11.63%; in the assay with Escherichia coli it was 12.8%; in the assay with Klebsiella pneumoniae, 5.36%; with Candida albicans, 2.67%; in the assay with Cryptococcus neoformans, -14.97%.
For `N#C/C(=C\c1c[nH]c2ccccc12)C(N)=O`, the Inhibition in the assay with Staphylococcus aureus was 13.33%; in the assay with Acinetobacter baumannii it was 12.56%; in the assay on Escherichia coli, 0.03%; in the assay with Klebsiella pneumoniae, 10.43%; in the assay on Candida albicans it was 4.53%; with Cryptococcus neoformans it was -10.69%.
